# Test results reported in PubChem BioAssay (NCI).
# This is part of a sample that, as a whole, favours compounds with a hit. Of some 83,000 tested, about 20% had one in any assay.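 Treatment: one concentration, 48 hours, 96-well format. Scoring: percent growth, with anything below 10 considered active.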 A number with no mark means an inactive call. The source made the active and inactive calls.
# System: HL-60(TB) leukemia
# Test: NCI-60 one-dose screen, 48 h (100 = growth as untreated, 0 = no growth, -100 = all killed)
# Conditions: 10 µM unless noted
row,Structure (SMILES),growth
1,COc1ccc(-c2nc3cc(Cl)c(Cl)cc3n2CC(=O)N=Nc2c(O)[nH]c3ccc(OC)cc23)cc1,86.3%
2,O=C(CCCN1C(=O)/C(=C/c2ccccc2F)SC1=S)N1CCOCC1,93.5%
3,Cc1cccc(/C=C/c2nn3c(-c4ccco4)nnc3s2)c1,86.2%
4,O=C(/C=C/c1ccccc1Cl)Nc1ncc(Cc2cc(Cl)ccc2Cl)s1,3.08% (active)
